Screening results: PubChem, several laboratories
This is a sample that favours compounds with a hit; in the whole collection about 3.4% have one here.
COUP-TFII inh = inhibitors of human COUP-TFII (NR2F2) | P24468 | HEK293T NGFI-A luciferase reporter, luminescence | inhibition, % at 8.6 µM | 370,000 compounds, 0.7% hits | AID 686940;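 active = inhibition above a per-plate cutoff, mean inhibition of test wells between control levels plus 3 SD, cut at about 38% in these data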;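 also: cells cotransfected with COUP-TFII expression vector driving the NGFI-A reporter; 0% = median of COUP-TF2 test wells and 100% = reporter-only cells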
Gli-Sufu block = antagonists of Gli-Sufu signaling. inhibition, % at 5 µM. Sufu-KO-LIGHT fibroblasts, Gli luciferase reporter luminescence. 340,000 compounds, 0.74% hits;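 active = inhibition above about 55%, limit read from the data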;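 also: 0% = DMSO-treated cells and 100% = wells with medium but no cells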
GalR3 antag = human GalR3 antagonism; O60755; HEK293 GalR3-CNG cAMP membrane potential fluorescence; galR3 body fused to GalR1 C-terminus; inhibition, % at 3 µM; 360,000 compounds, 0.44% hits; AID 651719;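 active = inhibition above the screen-wide average plus 3 SD, cut at about 13% in these data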;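 also: forskolin and galanin both at EC90 stimulate the cells; cAMP rise reported by CNG channel membrane potential dye signal; 0% = forskolin plus galanin with DMSO and 100% = forskolin alone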
Target sequence (O60755 1-299 limits assumed): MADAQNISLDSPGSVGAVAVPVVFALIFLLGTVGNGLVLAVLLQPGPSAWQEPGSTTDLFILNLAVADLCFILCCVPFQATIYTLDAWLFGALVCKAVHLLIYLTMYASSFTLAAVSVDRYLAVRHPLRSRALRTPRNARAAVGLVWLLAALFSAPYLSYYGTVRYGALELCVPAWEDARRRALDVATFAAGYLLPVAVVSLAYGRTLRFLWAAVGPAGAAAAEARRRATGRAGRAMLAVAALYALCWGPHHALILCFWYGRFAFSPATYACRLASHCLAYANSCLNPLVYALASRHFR
SMARCA2 activ = increases SMARCA2 function in MMTV reporter cells. MG213 cells, MMTV-luciferase reporter, dexamethasone, overnight. activation, % at 9.1 µM. 370,000 compounds, 1% hits; in the data active = activation above about 7.8%;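 also: 0% = vehicle wells and 100% = reference activator wells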
Cardio protect = myocardial damage modulation in H9c2 cells; protection from H2O2 cell death, % at 20 µM; H9c2 cardiomyocytes, H2O2 injury protection, ATPLite, 2 h; 360,000 compounds, 0.63% hits;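 active = compounds giving at least 50% protection of heart cells from peroxide-induced death in the single-dose screen, raw or plate-pattern-corrected value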;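 also: 0% = DMSO wells with peroxide and 100% = DMSO wells without peroxide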
GAA850 FXN act = activators of GAA850 frataxin (FXN) promoter; HEK293 lucGAA850 FXN promoter luciferase reporter, 24 h; percent of 10 µM SAHA response; AID 540364; 360,000 compounds, 0.56% hits; activation, % at 6 µM;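 active = activation above the average of all compounds screened plus 3 SD, cutoff fixed separately per campaign, cut at about 7.5% in these data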;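 also: 0% = DMSO wells and 100% = 10 µM SAHA wells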
Active calls of the source: *.

For CCOc1ccc(N(CC(=O)Nc2ccc(C)cc2)S(=O)(=O)c2c(C)noc2C)cc1 the results were COUP-TFII inh 8, Gli-Sufu block 8, GalR3 antag -1, SMARCA2 activ -2, Cardio protect -8 and GAA850 FXN act -1.
`Cc1ccccc1CN1CCCCC(NC(=O)c2cc(-c3ccccc3)no2)C1=O` (stereo not drawn) gave COUP-TFII inh 9 and SMARCA2 activ -3.
`O=C(Nc1ccnn1C1CCN(Cc2cccc(OCCO)c2)CC1)C1CCOC1` (stereo not drawn) gave COUP-TFII inh 2, Gli-Sufu block 2, GalR3 antag -2, SMARCA2 activ -1, Cardio protect 12 and GAA850 FXN act 3.
`COc1ccccc1/C=C/C(=O)NCC(=O)N/N=C/c1cc(Br)ccc1OC` gave COUP-TFII inh -8, Gli-Sufu block 0, GalR3 antag -5, SMARCA2 activ -3, Cardio protect 98* and GAA850 FXN act -2.
`CC(C)(C)n1nnnc1C(c1ccc(Cl)cc1)N(Cc1cccnc1)Cc1ccco1` (stereo not drawn) gave COUP-TFII inh 8, Gli-Sufu block 36, GalR3 antag -6, SMARCA2 activ 0, Cardio protect 6 and GAA850 FXN act -1.
Screening Cc1occc1-c1nnc(SCC(=O)Nc2ccncc2)n1-c1ccccc1 returned COUP-TFII inh 19 and SMARCA2 activ -2.
For Cc1nccc(-c2ccc(-n3cnc4ccccc43)cc2)n1 the results were COUP-TFII inh 23, Gli-Sufu block -11, GalR3 antag -3, SMARCA2 activ -2, Cardio protect 17 and GAA850 FXN act -2.
Screening CCCCC(=O)NC(c1ccccc1Cl)c1ccc2cccnc2c1O (stereo not drawn) returned COUP-TFII inh -8, Gli-Sufu block 86*, GalR3 antag -9, SMARCA2 activ -2, Cardio protect 45 and GAA850 FXN act -9.
For C/C(=N/NC(=O)c1sc(=S)n(C)c1C)c1ccccc1 the results were COUP-TFII inh -26, Gli-Sufu block -10, GalR3 antag 0, SMARCA2 activ -2, Cardio protect 5 and GAA850 FXN act -1.
Screening NS(=O)(=O)c1ccc(CCNC(=O)c2ccc(C#CC3(O)CCCCC3)cc2)cc1 returned COUP-TFII inh 23, Gli-Sufu block -8, GalR3 antag 0, SMARCA2 activ -1, Cardio protect 71* and GAA850 FXN act -7.
O=C(COC(=O)Cc1c(Cl)cccc1Cl)NCC1CCCO1 (stereo not drawn) was read as COUP-TFII inh -13, Gli-Sufu block 0, GalR3 antag 14*, SMARCA2 activ 2, Cardio protect 1 and GAA850 FXN act 1.
For COC(=O)N/N=C/c1c(C)c(C(=O)c2ccc(F)cc2)n2ccccc12 the results were COUP-TFII inh -7, Gli-Sufu block 4, GalR3 antag -4, SMARCA2 activ -1, Cardio protect 0 and GAA850 FXN act -5.
For CC(OC(=O)CCc1nc2ccccc2c(=O)[nH]1)C(=O)NC1CCCC1 (stereo not drawn) the results were COUP-TFII inh 16, Gli-Sufu block -1, GalR3 antag -5, SMARCA2 activ 0, Cardio protect 55* and GAA850 FXN act 4.
O=C(c1ccc([N+](=O)[O-])c(CS(=O)(=O)c2ccc(Cl)cc2)c1)N1CCCC1 was read as COUP-TFII inh 9, Gli-Sufu block 3, GalR3 antag -2, SMARCA2 activ -4, Cardio protect 9 and GAA850 FXN act 1.
`COc1ccccc1-c1ccc2nnc(SC)n2n1` gave COUP-TFII inh -29, Gli-Sufu block 7, GalR3 antag 0, SMARCA2 activ 4, Cardio protect 9 and GAA850 FXN act 2.
`O=C(NN=Cc1ccc(-c2ccccc2)cc1)c1cc(-c2ccc(Cl)cc2)n[nH]1` gave COUP-TFII inh 0 and SMARCA2 activ 0.
CC(C)NS(=O)(=O)c1cccc2nsnc12 was read as COUP-TFII inh -7, Gli-Sufu block -1, GalR3 antag 14*, SMARCA2 activ 1, Cardio protect 5 and GAA850 FXN act 2.
`C=C1C(=O)[C@]23C[C@H]1CC[C@H]2[C@]1(C)[C@@H](OC(C)=O)CC[C@@](C)(C(=O)O)[C@H]1C[C@@H]3OC(C)=O` gave COUP-TFII inh -13, GalR3 antag -2, SMARCA2 activ 7.9* and Cardio protect -4.
`CCOC(=O)c1c(C)[nH]c(C(=O)N/N=C/c2cccc(OC)c2)c1C` gave COUP-TFII inh -13, Gli-Sufu block -10, GalR3 antag -4, SMARCA2 activ -1, Cardio protect 9 and GAA850 FXN act -2.
`CCN(CC)CCNC(=O)CCc1n[nH]c(=O)c2ccccc12` gave COUP-TFII inh 9, Gli-Sufu block 11, GalR3 antag -2, SMARCA2 activ -1, Cardio protect 81* and GAA850 FXN act 2.
CCN1CCN(c2ccc(NC(=O)c3ccc([N+](=O)[O-])o3)cc2Cl)CC1 was read as COUP-TFII inh -45, Gli-Sufu block 1, GalR3 antag 2, SMARCA2 activ -4, Cardio protect -38 and GAA850 FXN act 4.
`Cc1ccc(N2C(=O)c3cccc4c(N)ccc(c34)C2=O)c2cccnc12` gave COUP-TFII inh -43, Gli-Sufu block 41, GalR3 antag 19*, SMARCA2 activ -2, Cardio protect 12 and GAA850 FXN act -1.
`COc1ccc(-c2cc(NC=O)c3ncc(-c4ccc(C(C)=O)cc4)n3c2)cc1OC` gave COUP-TFII inh -29, GalR3 antag 4, SMARCA2 activ 7.9*, Cardio protect 47 and GAA850 FXN act -2.
Screening Cc1oc2c(O)c(O)ccc2c(=O)c1-c1ccccc1 returned COUP-TFII inh -3, Gli-Sufu block 5, GalR3 antag 2, SMARCA2 activ 4, Cardio protect 69* and GAA850 FXN act 1.
For Cc1cc(NC(c2cccnc2)c2ccc3cccnc3c2O)no1 (stereo not drawn) the results were COUP-TFII inh 6, Gli-Sufu block -2, GalR3 antag -1, SMARCA2 activ -1, Cardio protect 57* and GAA850 FXN act -4.
Screening CCN(CC(=O)Nc1c(F)cccc1F)C(=O)Cn1[nH]c(=O)c2ccccc2c1=O returned COUP-TFII inh -25, Gli-Sufu block -7, GalR3 antag -2, SMARCA2 activ -2, Cardio protect 84* and GAA850 FXN act 2.
Screening Cc1ccc(NC(=O)CN2C(=O)S/C(=C/c3ccc(-c4cc(C(=O)O)ccc4C)o3)C2=O)cc1C returned COUP-TFII inh 14, Gli-Sufu block 4, GalR3 antag -3, SMARCA2 activ -4, Cardio protect -14 and GAA850 FXN act 0.
c1ccc(-c2nnc3n2N=C(c2ccc4ccccc4c2)CS3)nc1 was read as COUP-TFII inh 20 and SMARCA2 activ -3.
